Data taken from PubChem BioAssay AID1159580 (chemical genetic matrix, 2015).
Screen size: about 5,500 compounds; about 2,000 (36%) were called active. Not shown: some 18% with an inconclusive outcome. Cut-off read from the data, not from the text of the source: active = normalized growth mostly below about 0.91 (no sharp cut-off); inconclusive = no clear call, values can overlap the other calls; inactive = mostly above about 0.92. The list shows a part of the results.

Assay: chemical genetic growth profiling, strain panel (AID 1159580);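 note: tested at 20 µM; growth read once vehicle control cultures reached saturation at 30 °C; 1 = growth at the plate median or of vehicle wells; lower values mean less growth of the strain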
Details: growth OD

Measured: normalized growth

CC12CCC(CC1)C(C)(C)O2
inactive: S. cerevisiae deletion strains, locus YJL187C, strain SWE1 (second series), hits give low values 1 | S. cerevisiae deletion strains, locus YJL187C, strain SWE1, hits give low values 0.989 | S. cerevisiae deletion strains, locus YJR043C, strain POL32, hits give low values 0.989 | S. cerevisiae deletion strains, locus YJR066W, strain TOR1, hits give low values 0.94 | S. cerevisiae deletion strains, locus YKL009W, strain mrt4, hits give low values 1.03 | S. cerevisiae deletion strains, locus YKL068W, hits give low values 1.01 | S. cerevisiae deletion strains, locus YKL085W, strain MDH1 (second series), hits give low values 1.01 | S. cerevisiae deletion strains, locus YKL085W, strain MDH1, hits give low values 1.01 | S. cerevisiae deletion strains, locus YKL160W, strain elf1, hits give low values 1 | S. cerevisiae deletion strains, locus YKR001C, strain vps1, hits give low values 1.01 | S. cerevisiae deletion strains, locus YKR026C, strain gcn3, hits give low values 0.977 | S. cerevisiae deletion strains, locus YKR091W, strain srl3, hits give low values 0.993 | S. cerevisiae deletion strains, locus YLL001W, strain dnm1, hits give low values 0.985 | S. cerevisiae deletion strains, locus YLL026W, hits give low values 0.977 | S. cerevisiae deletion strains, locus YLL041C, strain sdh2, hits give low values 0.974 | S. cerevisiae deletion strains, locus YLR027C, strain aat2, hits give low values 0.97 | S. cerevisiae deletion strains, locus YLR039C, strain RIC1, hits give low values 1.01 | S. cerevisiae deletion strains, locus YLR058C, strain SHM2, hits give low values 1.01 | S. cerevisiae deletion strains, locus YLR102C, strain apc9, hits give low values 1.01 | S. cerevisiae deletion strains, locus YLR113W, strain HOG1, hits give low values 0.994 | S. cerevisiae deletion strains, locus YLR221C, strain rsa3, hits give low values 0.98 | S. cerevisiae deletion strains, locus YLR258W, strain gsy2, hits give low values 0.976 | S. cerevisiae deletion strains, locus YLR262C, strain YPT6 (second series), hits give low values 1.03 | S. cerevisiae deletion strains, locus YLR262C, strain YPT6, hits give low values 1 | S. cerevisiae deletion strains, locus YLR268W, strain sec22, hits give low values 0.994 | S. cerevisiae deletion strains, locus YLR320W, strain mms22, hits give low values 0.994 | S. cerevisiae deletion strains, locus YLR330W, strain CHS5, hits give low values 1.01 | S. cerevisiae deletion strains, locus YLR342W, strain FKS1 (second series), hits give low values 1.04 | S. cerevisiae deletion strains, locus YLR342W, strain FKS1, hits give low values 0.974 | S. cerevisiae deletion strains, locus YLR357W, strain rsc2, hits give low values 0.932 | S. cerevisiae deletion strains, locus YLR370C, strain arc18, hits give low values 0.972 | S. cerevisiae deletion strains, locus YLR371W, strain rom2, hits give low values 1.02 | S. cerevisiae deletion strains, locus YLR384C, strain iki3, hits give low values 0.974 | S. cerevisiae deletion strains, locus YLR418C, strain cdc73, hits give low values 1.05 | S. cerevisiae deletion strains, locus YML016C, strain PPZ1, hits give low values 1.01 | S. cerevisiae deletion strains, locus YML032C, strain rad52, hits give low values 1.02 | S. cerevisiae deletion strains, locus YML120C, strain ndi1, hits give low values 0.988 | S. cerevisiae deletion strains, locus YML124C, strain tub3, hits give low values 1.02 | S. cerevisiae deletion strains, locus YMR058W, strain fet3, hits give low values 0.98 | S. cerevisiae deletion strains, locus YMR078C, strain ctf18, hits give low values 1.01 | S. cerevisiae deletion strains, locus YMR125W, strain sto1, hits give low values 0.977 | S. cerevisiae deletion strains, locus YMR129W, hits give low values 0.992 | S. cerevisiae deletion strains, locus YMR205C, strain PFK2, hits give low values 0.99 | S. cerevisiae deletion strains, locus YMR223W, strain ubp8, hits give low values 1.03 | S. cerevisiae deletion strains, locus YMR231W, strain pep5, hits give low values 0.957 | S. cerevisiae deletion strains, locus YMR307W, strain GAS1, hits give low values 0.998 | S. cerevisiae deletion strains, locus YNL067W, strain RPL9B, hits give low values 1 | S. cerevisiae deletion strains, locus YNL071W, strain lat1, hits give low values 0.984 | S. cerevisiae deletion strains, locus YNL183C, strain NPR1, hits give low values 0.907 | S. cerevisiae deletion strains, locus YNL209W, strain ssb2, hits give low values 0.98 | S. cerevisiae deletion strains, locus YNL233W, strain BNI4, hits give low values 1.01 | S. cerevisiae deletion strains, locus YNL248C, strain rpa49, hits give low values 0.978 | S. cerevisiae deletion strains, locus YNL250W, strain rad50, hits give low values 0.99 | S. cerevisiae deletion strains, locus YNL271C, strain bni1, hits give low values 1.01 | S. cerevisiae deletion strains, locus YNL298W, strain CLA4, hits give low values 1.02 | S. cerevisiae deletion strains, locus YNL307C, strain MCK1, hits give low values 1.01 | S. cerevisiae deletion strains, locus YNL322C, strain KRE1 (second series), hits give low values 0.967 | S. cerevisiae deletion strains, locus YNR049C, strain mso1, hits give low values 0.983 | S. cerevisiae deletion strains, locus YNR052C, strain pop2, hits give low values 1.01 | S. cerevisiae deletion strains, locus YOL012C, strain htz1 0.871 | S. cerevisiae deletion strains, locus YOL147C, strain pex11, hits give low values 1.01 | S. cerevisiae deletion strains, locus YOR001W, strain rrp6, hits give low values 0.98 | S. cerevisiae deletion strains, locus YOR061W, strain CKA2, hits give low values 1.01 | S. cerevisiae deletion strains, locus YOR069W, strain VPS5, hits give low values 1 | S. cerevisiae deletion strains, locus YOR070C, strain gyp1, hits give low values 0.971 | S. cerevisiae deletion strains, locus YOR080W, strain dia2, hits give low values 0.975 | S. cerevisiae deletion strains, locus YOR083W, strain WHI5, hits give low values 0.992 | S. cerevisiae deletion strains, locus YOR106W, strain vam3, hits give low values 0.954 | S. cerevisiae deletion strains, locus YOR136W, strain idh2, hits give low values 1 | S. cerevisiae deletion strains, locus YOR144C, strain elg1, hits give low values 1.01 | S. cerevisiae deletion strains, locus YOR184W, strain ser1, hits give low values 1 | S. cerevisiae deletion strains, locus YOR231W, strain MKK1, hits give low values 1.01 | S. cerevisiae deletion strains, locus YOR265W, strain rbl2, hits give low values 0.999 | S. cerevisiae deletion strains, locus YOR270C, strain vph1, hits give low values 1.02 | S. cerevisiae deletion strains, locus YOR290C, strain snf2, hits give low values 0.979 | S. cerevisiae deletion strains, locus YOR316C, strain cot1, hits give low values 1.02 | S. cerevisiae deletion strains, locus YPL051W, strain arl3, hits give low values 0.973 | S. cerevisiae deletion strains, locus YPL055C, strain LGE1, hits give low values 1.02 | S. cerevisiae deletion strains, locus YPL078C, strain atp4, hits give low values 0.995 | S. cerevisiae deletion strains, locus YPL106C, strain sse1, hits give low values 0.978 | S. cerevisiae deletion strains, locus YPL240C, strain hsp82, hits give low values 0.968 | S. cerevisiae deletion strains, locus YPL256C, strain CLN2, hits give low values 0.977 | S. cerevisiae deletion strains, locus YPR119W, strain clb2, hits give low values 1.02 | S. cerevisiae deletion strains, locus YPR141C, strain kar3, hits give low values 1.03 | S. cerevisiae deletion strains, locus YPR163C, strain tif3, hits give low values 1.02 | S. cerevisiae deletion strains, locus YPR167C, strain met16, hits give low values 1.02 | S. cerevisiae deletion strains, strain wtn01, hits give low values 1.03 | S. cerevisiae strains, strain wild type, hits give low values 1.01
